# Assay results reported in the supplement of paper PMC3334620.
# The full ranking holds about 33,000 sequences; the median of “E-score (-0.5 to 0.5)” is about -0.054, and the highest 2% start at about 0.35. Only a selection was taken, and the highest values are over-represented in it overall.
# Target: T1, Stb5 (UniProt P38699)
# T1 sequence: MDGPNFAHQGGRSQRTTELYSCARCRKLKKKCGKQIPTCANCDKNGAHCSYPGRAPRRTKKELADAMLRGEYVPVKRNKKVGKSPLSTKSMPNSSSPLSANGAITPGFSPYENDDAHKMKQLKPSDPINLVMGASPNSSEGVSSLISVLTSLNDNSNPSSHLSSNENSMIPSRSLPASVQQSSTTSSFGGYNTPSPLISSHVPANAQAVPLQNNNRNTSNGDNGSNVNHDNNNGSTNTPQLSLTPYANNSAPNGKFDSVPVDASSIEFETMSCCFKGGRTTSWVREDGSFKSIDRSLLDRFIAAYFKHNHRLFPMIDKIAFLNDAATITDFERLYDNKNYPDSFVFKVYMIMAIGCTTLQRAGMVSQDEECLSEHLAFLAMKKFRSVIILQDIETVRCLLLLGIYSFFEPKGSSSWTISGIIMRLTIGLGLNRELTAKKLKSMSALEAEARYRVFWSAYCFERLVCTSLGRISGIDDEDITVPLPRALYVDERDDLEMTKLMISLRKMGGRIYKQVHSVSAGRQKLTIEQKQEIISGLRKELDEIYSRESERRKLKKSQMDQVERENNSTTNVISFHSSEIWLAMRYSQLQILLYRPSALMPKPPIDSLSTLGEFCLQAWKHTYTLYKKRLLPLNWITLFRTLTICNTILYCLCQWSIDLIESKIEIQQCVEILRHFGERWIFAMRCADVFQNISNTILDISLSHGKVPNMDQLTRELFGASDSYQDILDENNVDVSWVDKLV
# Assay: PBM E-score (8-mer binding enrichment) (E-score (-0.5 to 0.5)); higher = stronger / more preferred TF binding
# Details: protein concentration: 200 nM; construct: GST-full length
# Summary of the method: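 Yeast transcription factors carrying a GST tag, as full-length proteins or DNA-binding domains, were produced by PURExpress in vitro transcription/translation. About 100-200 nM protein was applied to universal all-10-mer Agilent arrays, double-stranded by primer extension on fresh or once-stripped slides. Bound protein was detected with fluorescent anti-GST, and scans were normalised with masliner. The Universal PBM Analysis Suite gave each ungapped eight-base word, pooled with its reverse complement, an E-score, a modified Wilcoxon-Mann-Whitney statistic.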
row,Sequence,PBM E-score
1,ACGACGGA,0.227
2,CGCCCCGC,0.325
3,GCAGAGTA,-0.202
4,CAAGAAGG,-0.193
5,TAGTCCGA,0.309
6,AACCCCGA,0.473
7,AGTACCCA,-0.101
8,CGACTAAC,0.00814
9,GCACCGGA,0.338
10,AGGGGCGA,-0.0945
11,ACCCGCTA,0.0951
12,CGCCGCCC,0.352
13,AATCGCGT,-0.00793
14,GGTCGGCA,0.375
15,TACCGGCA,0.31
16,CGCGGTGA,0.359
17,CCCAGGAA,-0.286
18,AGCGGACC,0.359
19,CGTTGGAC,-0.0247
20,CCCGTCGA,0.206
21,AAACAGAC,-0.131
22,ATGTCCCC,0.224
23,ATGTGCTC,-0.151
24,CTAAGACC,0.22
25,AACGGAGC,0.242

row,Sequence,PBM E-score
1,AGGGCGCC,-0.0741
2,CAGCGTGC,0.0885
3,TATACTCA,-0.245
4,TCAATCCA,-0.0437
5,CAGGCCCG,0.109
6,AAAGACCA,-0.216
7,TCCAACAA,-0.129
8,AGGTCCAC,-0.0841
9,ACCGACAC,0.361
10,CGTGTTAA,-0.191
11,AGGACCAA,-0.115
12,AAAGACCC,0.0704
13,AGCGGGGA,0.375
14,CCTGACTC,-0.153
15,ATCGCCTG,-0.215
16,AGCTGTTA,-0.234
17,ATAATCCG,0.103
18,CTTTCACA,-0.0931
19,ATGGACTC,-0.103
20,CGGTATCC,0.211
21,AACCACCG,0.406
22,ACGGGCAG,-0.0575
23,AAAATCAC,-0.092
24,CTACCGCC,0.305
25,CGGCCGCA,0.235

row,Sequence,PBM E-score
1,ACTAGACA,-0.184
2,CGCGGCTA,0.3
3,ATGAGCTC,-0.262
4,GCTAGTCC,0.0729
5,CGCGGGGA,0.305
6,CGGCATCC,0.224
7,GGGTACCA,-0.157
8,AGAACTAA,0.0894
9,ACAGCACT,-0.196
10,TCTGTGCA,-0.195
11,GACCACAC,-0.152
12,AGGCGGTA,0.287
13,CCTCCGGA,0.219
14,CTGCTATA,0.0793
15,TGGTTTAA,-0.231
16,AGTTCCGG,0.333
17,AATCTTGG,-0.0505
18,CGCCGAGC,0.261
19,ACACCGTC,0.424
20,AGCACTTA,-0.0929
21,ACTCCGCC,0.384
22,AACCTCCG,0.408
23,CGGTATCA,0.364
24,ACAGAATC,-0.16
25,TGTCGGAA,0.26

row,Sequence,PBM E-score
1,AGCACCCG,0.153
2,GATCCGGA,0.227
3,CGGGTGTC,0.00649
4,AACTCCGA,0.463
5,TCAGCTAA,-0.245
6,ATTACCTC,0.0374
7,CCCGCGGA,0.322
8,ATCGGACA,0.332
9,CCCGACGA,0.31
10,TCCCGACA,0.291
11,CCGTGTTC,0.137
12,AGGGGCGC,-0.0545
13,CAGTGCGC,-0.135
14,GGGTCGTA,0.00669
15,GCTATTGA,0.168
16,CGCAGCAA,-0.192
17,GCTGGAAA,-0.0514
18,CCTTAATA,0.03
19,ATTACCCC,0.362
20,GTGGTCAA,-0.291
21,AACGGTGA,0.355
22,ACGGACAG,0.00554
23,GGGCCATA,0.0906
24,ATGCCGCG,0.319
25,CATCGCTC,-0.00533

row,Sequence,PBM E-score
1,AATCGGGG,0.372
2,GCAGACGC,-0.0745
3,ACAATGAA,-0.0923
4,CACAGCGG,0.286
5,ACACCGTA,0.346
6,GCCCGCCA,0.284
7,AACACTGT,-0.22
8,AACCCCTT,0.0178
9,TCAAGTCA,-0.175
10,AATACCAG,-0.007
11,CCGCTCGC,0.373
12,AACATATT,-0.109
13,GCCTAGGC,-0.0482
14,ATCGCCGG,0.368
15,ACGGCAAT,0.377
16,TAGTAGGA,-0.0819
17,GCTCCGCC,0.347
18,ACATAGAA,-0.0458
19,ACGCTCGC,-0.078
20,AGGACCTA,0.141
21,AAATCCCG,0.411
22,CGCACCTC,-0.0539
23,ACGTTGTA,-0.0486
24,GCACCTCA,-0.199
25,CAAGATGG,-0.13

row,Sequence,PBM E-score
1,GCCAAGGA,-0.0748
2,CACCGAAA,0.305
3,AAACGCCG,0.449
4,GTCCACGA,-0.134
5,ACGCCGCC,0.41
6,CGCCGACG,0.395
7,GACCGGTA,0.231
8,AATTCCCG,0.363
9,CGTTAACC,0.0895
10,CAGTTATG,0.143
11,AGGAATTA,-0.00087
12,ATTCGAGG,0.0182
13,CACTGCCC,-0.0546
14,ACGCCTAT,-0.198
15,GTCCGCTA,0.374
16,AGCGGCTG,0.0872
17,ATCCGCTG,0.189
18,GGGTGCGA,-0.0506
19,ACGGGCCG,0.194
20,TGTATGAA,0.0366
21,CAAAAGAG,-0.072
22,AATGCCGG,0.401
23,CGCCGGCG,0.428
24,GGGGACTA,-0.0234
25,AACCGGCA,0.106

row,Sequence,PBM E-score
1,CGAAATTA,-0.0454
2,GGGAAATA,0.134
3,AACCGATG,0.143
4,CGGAATTA,0.417
5,ACGATTAT,0.0316
6,AATACCGG,0.417
7,ATAACACG,-0.0233
8,ATCGGGCC,0.297
9,CGTCGGGA,0.337
10,AGCTACAC,-0.174
11,CGGTGTCC,0.369
12,GCCTCGCA,-0.0909
13,CCGACGCC,0.315
14,ATAAGACC,0.397
15,ATTGCAGA,-0.201
16,ATCGGTCA,0.208
17,AATACTCC,0.173
18,CGCGGGGC,0.321
19,CCCCGCCA,0.406
20,CCGTCGGA,0.37
21,GCCGCCGA,0.329
22,AGCGGAGA,0.236
